Reference: PubChem BioAssay
“And” between values parts separate entries of the source, which are not always exact repeats. Equal values may be shown once. The source made the active and inactive calls.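 How the source made its calls, unless noted: active means compounds whose cell count with miR-34 switched on is under 0.7 times the count with it off; inactive means the rest.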

Columns and labels:
[1] = sensitizers of A549 cells to miR-34 induction, primary screen, imaging, A549 dox-inducible miR-34, nuclei and caspase counts (AID 1347080); conditions: A549 miR-34 inducible, Hoechst nuclei count, 48 h; further: test concentration not given here
[2] = survival rescue of mitochondrial mutant cells in low glucose, primary screen, MELAS cybrids, Rieske KO mouse fibroblasts, CellTiter-Glo (AID 1508586;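 active means mean z-score across replicates of 1.96 or higher in either the MELAS or the Rieske mutant cell line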;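 further: test concentration not given here; z relative to plate mean and SD of compound and empty wells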)
[3] = viability rescue of complex I mutant cybrids, primary screen, cell-based, galactose medium, ATP luminescence (AID 1645843;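 active means z-score of at least 1.8 in each of two replicates, scored against plate mean and spread of sample wells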;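 further: positive z means more ATP and so rescue of galactose-driven cybrid death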); conditions: complex I mutant cybrid cells, 72 h, stronger effect = higher value
[4] = stronger effect = lower value, cell number ratio, induced over uninduced
[5] = measured here: relative caspase fold change +Dox/-Dox
[6] = measured here: total cells with miR-34 induction, stronger effect = lower value
[7] = measured here: total cells without miR-34 induction
[8] = MELAS cybrid survival, CellTiter-Glo 48 h, stronger effect = higher value
[9] = Rieske KO mouse fibroblast survival, CellTiter-Glo 72 h

Row | Structure (SMILES) | fold change [1, 4] | fold change [1, 5] | cell count [1, 6] | cell count [1, 7] | z-score [2, 8] | z-score [2, 9] | z-score [3]
1 | CC(C)(C)Nc1nc(N)c(C(=O)c2ccccc2)s1 | 0.899 (inactive) | 0.5 | 6780 | 7540 | 3.13 (active) | 0.287 | 0.55 (inactive)
2 | NCCC(O)C(=O)NC1CC(N)C(OC2OC(CN)C(O)C(O)C2O)C(O)C1OC1OC(CO)C(O)C(N)C1O (centres undefined) | 0.888 (inactive) | 0.936 | 8210 | 9240 | -1.15 (inactive) | -0.0039 | 0.985 (inactive)
3 | Cc1ccc(NS(=O)(=O)c2ccccc2)c(C(=O)O)c1 | 0.888 (inactive) | 0.521 | 8960 | 10100 | 0.391 (inactive) | -0.208 | 0.425 (inactive)
4 | O=C(OC1Cc2c(O)cc(O)cc2OC1c1cc(O)c(O)c(O)c1)c1cc(O)c(O)c(O)c1 (centres undefined) | 0.855 (inactive) and 0.924 (inactive) | 1.5 and 0.635 | 9030 and 8300 | 10600 and 8990 | -0.179 (inactive) | -0.151 | -1.44 (inactive)
5 | COCCn1cncc1CNc1nccc(-c2c(C)nn(C)c2C)n1 | 0.881 (inactive) | 0.975 | 8090 | 9180 | -0.172 (inactive) | -0.0475 | -0.325 (inactive)
6 | CCC(C)(C)c1nnc(NC(=O)NCc2ccco2)s1 | 0.9 (inactive) | 1.07 | 8900 | 9890 | 0.377 (inactive) | -0.396 | 3.32 (active)
7 | Cn1nc(-c2cccnc2)c2[nH]c(-c3ccccc3OC(F)F)nc21 | 0.875 (inactive) | 0.925 | 6510 | 7440 | -1.45 (inactive) | 0.404 | 0.095 (inactive)
8 | Cc1ncsc1-c1ccn(CC(=O)Nc2ccnn2C2CCCCC2)n1 | 0.823 (inactive) | 0.676 | 7140 | 8680 | -0.424 (inactive) | 0.121 | -0.57 (inactive)
9 | CCNC(=O)c1cccnc1N1CCN(c2ccc(C)cc2C)CC1 | 0.919 (inactive) | 1.12 | 6880 | 7490 | -0.459 (inactive) | 0.378 | -0.485 (inactive)
10 | Fc1ccccc1-c1cc(NCc2ccncc2)n2nccc2n1 | 1.06 (inactive) | 0.296 | 4240 | 4020 | -1.56 (inactive) | -0.13 | 0.425 (inactive)
11 | Cc1cccc(C)c1OCC(=O)O | 0.919 (inactive) | 0.272 | 8740 | 9510 | 0.26 (inactive) | 0.0496 | 0.75 (inactive)
12 | O=C(O)CN(CCO)CCO | 0.873 (inactive) | 0.542 | 8460 | 9690 | -0.0565 (inactive) | -0.265 | 0.37 (inactive)
13 | CCCCCC(O)C=CC1C(O)CC(=O)C1CCCCCCC(=O)O (centres undefined) | 0.973 (inactive) and 0.918 (inactive) | 0.603 and 0.896 | 9870 and 7520 | 10100 and 8190 | -0.372 (inactive) | 0.491 | 0.865 (inactive)
14 | COc1ccccc1-c1noc(Cc2ccc3c(c2)OCO3)n1 | 0.864 (inactive) | 2.45 | 7680 | 8890 | 0.0213 (inactive) | 1.35 | 1.62 (inactive)
15 | COc1ccc(-c2oc3ncnc(NCCO)c3c2-c2ccc(OC)cc2)cc1 | 0.89 (inactive) | 0.844 | 5740 | 6450 | 1.03 | 11.9 | -1.77 (inactive)
16 | O=C(Cn1nc(Cc2ccccc2)c2ccccc2c1=O)NCCc1ccco1 | 0.937 (inactive) | 0.881 | 8560 | 9130 | 1.48 (inactive) | 0.664 | -0.33 (inactive)
17 | c1ccc(CN2CCC(Nc3ncnc4sccc34)CC2)nc1 | 0.895 (inactive) | 1.42 | 5240 | 5860 | -0.277 (inactive) | -0.421 | -0.58 (inactive)
18 | CCn1ncc(NC(=O)Cn2cc(-c3cccc(-n4cccn4)c3)cn2)n1 | 0.876 (inactive) | 1.27 | 2160 | 2470 | -0.0561 (inactive) | -0.379 | -0.505 (inactive)
19 | CC(NC(=O)OCc1ccccc1)C(=O)O (centres undefined) | 0.909 (inactive) | 0.337 | 9090 | 10000 | 0.137 (inactive) | 0.148 | 0.185 (inactive)
20 | CCn1cnc(NC(=O)N(C)Cc2ccc(OC)cc2)n1 | 0.869 (inactive) | 1.63 | 8620 | 9910 | -0.112 (inactive) | -0.365 | 1.77 (inactive)
21 | COc1ccc(-c2cc(-n3cccn3)ncn2)c(-n2cccn2)c1 | 0.922 (inactive) | 1.07 | 8340 | 9050 | -0.554 (inactive) | 0.208 | -0.595 (inactive)
22 | CC(=O)Nc1nc2c(s1)C(=O)NCCC2 | 0.907 (inactive) | 0.479 | 8770 | 9670 | 0.0141 (inactive) | -0.403 | 0.685 (inactive)
23 | Cc1ccc(-c2noc([C@@]34CC[C@@](C)(C(=O)O3)C4(C)C)n2)cc1Cl | 0.896 (inactive) | 1.34 | 8140 | 9090 | -0.00199 (inactive) | -1.05 | -0.54 (inactive)
24 | NCCCNc1ccccc1[N+](=O)[O-] | 0.945 (inactive) | 0.463 | 8170 | 8640 | -0.896 (inactive) | 0.0452 | 0.19 (inactive)
25 | CCn1ncc(NC(=O)Cn2nc(C)c(-c3ccc(-n4cccn4)cc3)c2C)n1 | 0.87 (inactive) | 1.42 | 4370 | 5020 | -1.09 (inactive) | 1.3 | -0.54 (inactive)
26 | COc1cc(OC)c(-c2nnc3ccccn23)cc1OC | 0.917 (inactive) | 1.49 | 9720 | 10600 | -0.104 (inactive) | 0.208 | -0.52 (inactive)
27 | O=c1[nH]cnc2sc3c(c12)CCCC3 | 0.885 (inactive) | 0.876 | 8460 | 9560 | -0.212 (inactive) | 0.0845 | 0.635 (inactive)
